In PubChem BioAssay AID1159580 (chemical genetic matrix, 2015):
The whole screen tested about 5,500 compounds, of which about 2,000 (36%) were called active. Roughly 18% stayed inconclusive and do not appear here. The list shows a part of the results. Values without a mark were called inactive. Cut-off read from the data, not from the text of the source: active = normalized growth mostly below about 0.91 (no sharp cut-off); inconclusive = no clear call, values can overlap the other calls; inactive = mostly above about 0.92.

Assay: chemical genetic growth profiling, strain panel (AID 1159580);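 note: tested at 20 µM; growth read once vehicle control cultures reached saturation at 30 °C; 1 = growth at the plate median or of vehicle wells; lower values mean less growth of the strain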
Settings: S. cerevisiae deletion strains, growth OD

COc1ccc(C(c2ccc(OC)cc2)C(Cl)(Cl)Cl)cc1
normalized growth (locus YAL013W, strain DEP1, active compounds read low): 1
normalized growth (locus YAL021C, strain ccr4, active compounds read low): 0.989
normalized growth (locus YAL026C, strain drs2, active compounds read low): 1.01
normalized growth (locus YAL030W, strain snc1, active compounds read low): 1.02
normalized growth (locus YBL061C, strain skt5, active compounds read low): 1.01
normalized growth (locus YBR009C, strain hhf1, active compounds read low): 1.01
normalized growth (locus YBR021W, strain FUR4, active compounds read low): 0.974
normalized growth (locus YBR023C, strain chs3, active compounds read low): 0.998
normalized growth (locus YBR171W, strain sec66, active compounds read low): 1
normalized growth (locus YBR229C, strain ROT2, active compounds read low): 0.997
normalized growth (locus YBR231C, strain swc5, active compounds read low): 1.01
normalized growth (locus YBR279W, strain paf1, active compounds read low): 1.02
normalized growth (locus YCL011C, strain gbp2, active compounds read low): 1.02
normalized growth (locus YCL016C, strain dcc1, active compounds read low): 1.01
normalized growth (locus YCL029C, strain bik1, active compounds read low): 0.981
normalized growth (locus YCL061C, strain MRC1, active compounds read low): 1.01
normalized growth (locus YCL069W, strain vba3, active compounds read low): 1.02
normalized growth (locus YCR088W, strain abp1, active compounds read low): 1.01
normalized growth (locus YDL005C, strain med2, active compounds read low): 1.01
normalized growth (locus YDL035C, strain GPR1, active compounds read low): 0.999
normalized growth (locus YDL040C, strain nat1, active compounds read low): 1.02
normalized growth (locus YDL074C, strain BRE1, active compounds read low): 0.986
normalized growth (locus YDL101C, strain DUN1, active compounds read low): 0.996
normalized growth (locus YDL134C, strain PPH21, active compounds read low): 1
normalized growth (locus YDL185W, strain tfp1, active compounds read low): 0.981
normalized growth (locus YDL192W, strain arf1, active compounds read low): 0.992
normalized growth (locus YDR001C, strain nth1, active compounds read low): 1.01
normalized growth (locus YDR069C, strain doa4, active compounds read low): 0.992
normalized growth (locus YDR101C, strain arx1, active compounds read low): 0.995
normalized growth (locus YDR137W, strain rgp1, active compounds read low): 0.959
normalized growth (locus YDR150W, strain NUM1, active compounds read low): 1
normalized growth (locus YDR159W, strain sac3, active compounds read low): 0.972
normalized growth (locus YDR162C, strain NBP2, active compounds read low): 1.01
normalized growth (locus YDR195W, strain ref2): 1.07
normalized growth (locus YDR297W, strain sur2, active compounds read low): 1
normalized growth (locus YDR318W, strain mcm21, active compounds read low): 0.996
normalized growth (locus YDR334W, strain swr1, active compounds read low): 1.03
normalized growth (locus YDR335W, strain msn5, active compounds read low): 1.01
normalized growth (locus YDR388W, active compounds read low): 0.988
normalized growth (locus YDR392W, strain spt3, active compounds read low): 0.957
normalized growth (locus YDR502C, strain sam2, active compounds read low): 0.989
normalized growth (locus YEL003W, strain gim4, active compounds read low): 0.994
normalized growth (locus YEL037C, strain rad23, active compounds read low): 1.01
normalized growth (locus YEL061C, strain CIN8 (second series), active compounds read low): 1.01
normalized growth (locus YEL061C, strain CIN8, active compounds read low): 0.995
normalized growth (locus YER015W, strain faa2, active compounds read low): 0.984
normalized growth (locus YER016W, strain bim1, active compounds read low): 1.02
normalized growth (locus YER110C, active compounds read low): 0.984
normalized growth (locus YER111C, strain swi4, active compounds read low): 1.01
normalized growth (locus YER155C, strain BEM2 (second series), active compounds read low): 1
normalized growth (locus YER155C, strain BEM2, active compounds read low): 0.989
normalized growth (locus YER167W, strain BCK2, active compounds read low): 0.996
normalized growth (locus YFR010W, strain ubp6, active compounds read low): 1.01
normalized growth (locus YGL078C, strain dbp3, active compounds read low): 0.991
normalized growth (locus YGL086W, strain mad1, active compounds read low): 1.02
normalized growth (locus YGL167C, strain pmr1, active compounds read low): 1.01
normalized growth (locus YGL173C, strain kem1, active compounds read low): 1
normalized growth (locus YGL227W, strain vid30, active compounds read low): 1.01
normalized growth (locus YGL240W, strain doc1, active compounds read low): 1.02
normalized growth (locus YGL248W, strain PDE1, active compounds read low): 0.987
normalized growth (locus YGL253W, strain hxk2, active compounds read low): 0.997
normalized growth (locus YGR078C, strain PAC10, active compounds read low): 1.01
normalized growth (locus YGR135W, strain pre9, active compounds read low): 0.994
normalized growth (locus YGR229C, strain SMI1, active compounds read low): 1
normalized growth (locus YGR252W, strain gcn5, active compounds read low): 0.947
normalized growth (locus YHR013C, strain ard1, active compounds read low): 0.949
normalized growth (locus YHR027C, strain rpn1, active compounds read low): 1
normalized growth (locus YHR030C, strain SLT2, active compounds read low): 1
normalized growth (locus YHR079C, strain IRE1 (second series), active compounds read low): 0.979
normalized growth (locus YHR094C, strain hxt1, active compounds read low): 0.994
normalized growth (locus YHR129C, strain ARP1, active compounds read low): 1
normalized growth (locus YHR142W, strain chs7, active compounds read low): 0.988
normalized growth (locus YHR200W, strain rpn10, active compounds read low): 0.985
normalized growth (locus YIL066C, strain RNR3, active compounds read low): 0.977
normalized growth (locus YIL073C, strain SPO22, active compounds read low): 0.952
normalized growth (locus YIL125W, strain kgd1, active compounds read low): 0.996
normalized growth (locus YIR030C, strain dcg1, active compounds read low): 0.998
normalized growth (locus YJL092W, strain hpr5, active compounds read low): 1.01
normalized growth (locus YJL095W, strain BCK1 (second series), active compounds read low): 1.02
normalized growth (locus YJL095W, strain BCK1, active compounds read low): 1.03
normalized growth (locus YJL115W, strain asf1, active compounds read low): 1.01
normalized growth (locus YJL129C, strain trk1, active compounds read low): 0.847 (active)
normalized growth (locus YJL134W, strain LCB3, active compounds read low): 0.989
normalized growth (locus YJL154C, strain vps35, active compounds read low): 1.01
normalized growth (locus YJL164C, strain tpk1, active compounds read low): 0.988
normalized growth (locus YJL166W, strain qcr8, active compounds read low): 0.992
normalized growth (locus YJL168C, strain set2, active compounds read low): 0.989
normalized growth (locus YJL187C, strain SWE1 (second series), active compounds read low): 0.997
normalized growth (locus YJL187C, strain SWE1, active compounds read low): 1.03
